The structures appear in SMILES notation. A structure can be active in one record and inactive in another. Calls of active or inactive are those of the source. Rule for the calls: active = hit-call score of the fitted dose curve at least 0.9, where 1 is the maximum; inactive = score below 0.9.

What is called AC50 is the midpoint of the concentration-response curve, whichever way the signal moves.

Read-out in the assay: Intercellular Adhesion Molecule 1 (ICAM1), ICAM1 (gene 3383)
The assay can be described thus: BSK_KF3CT_ICAM1: BioMAP Diversity Plus: KF3CT Assay for Intercellular Adhesion Molecule 1 (ICAM1) Biomarker Activity (AID 2283067). Particulars: primary human keratinocytes with fibroblasts; actives raise or lower the signal. The method, then: BSK_KF3CT is a cell-based, multiplexed-readout assay that uses keratinocytes and foreskin fibroblasts, a human skin primary cell co-culture, with measurements taken at 24 hours after chemical dosing in a 96-well plate.BSK_KF3CT_ICAM1 is an assay component measured in the BSK_KF3CT assay. It measures ICAM-1 antibody related to regulation of gene expression using ELISA technology.Data from the assay component BSK_KF3CT_ICAM1 was analyzed into 1 assay endpoint. This assay endpoint, BSK_KF3CT_ICAM1, was analyzed with bidirectional fitting relative to DMSO as the negative control and baseline of activity. Using a type of binding reporter, gain or loss-of-signal activity can be used to understand changes in the signaling as they relate to the gene ICAM1. Furthermore, this assay endpoint can be referred to as a primary readout, because this assay has produced multiple assay endpoints where this one serves a signaling function. To generalize the intended target to other relatable targets, this assay endpoint is annotated to the cell adhesion molecules intended target family, where the subfamily is Immunoglobulin CAM.
The levels of cell surface (or secreted, indicated by the prefix "s") biomarker endpoints were measured by ELISA. Overt cytotoxicity to cells in confluent adherent cultures (all systems other than the BT system) was assessed by measuring total protein levels using sulforhodamine B (SRB) staining in parallel cultures at the time of biomarker measurements, indicated as SRB endpoints. For proliferation assays for adherent cell types, individual cell types are cultured at sub-confluence and relative cell numbers quantified by SRB staining at time points optimized for each system (48 h: 3C and CASM3C systems; 72 h: BT and HDF3CGF systems; 96 h: SAg system). SRB was performed by staining cells with 0.1% SRB after fixation with 10% TCA and reading wells at 560 nm.Viability and proliferation of PBMC (T cells) was quantified by Alamar Blue reduction for the SAg and BT systems. For PBMC viability (referred to as PBMC Cytotoxicity within the assay endpoint names), cells were plated (75,000/well in a 96-well plate) and then chemical samples added for 1 h before addition of activators, SEB and TSST-1 (20 ng/mL final concentration each). Cells were incubated for 90 h. Then, Alamar Blue (20 uL/well) (Invitrogen, Cat DAL1100) was added for 6 h, and the plates were read with a fluorescence microplate reader at 546/580 nm (excitation/emission). For PBMC proliferation, cells were plated and activated as above but incubated for only 16 h prior to addition of Alamar Blue. Plates were read after 6 h.
As to `C[C@H]1[C@H](c2ccc(Cl)cc2)SC(=O)N1C(=O)NC1CCCCC1`, the outcome was inactive. The same measure, in the same setting: the value for `Cc1[nH]c(=O)n(C(C)(C)C)c(=O)c1Cl` was “inactive”. For `Cc1cc(C)nc(NC(=O)NS(=O)(=O)c2ccccc2C(=O)OC2COC2)n1`, the outcome was inactive. The same measure, in the same setting: the value for `CNC(=O)/C=C(\C)OP(=O)(OC)OC` was “inactive”. As to `O=S(=O)(O)C(F)(F)C(F)(F)C(F)(F)C(F)(F)C(F)(F)C(F)(F)C(F)(F)C(F)(F)F`, the result was inactive and the AC50 was 29.9 µM (active). Turning to `CCCN(CCOc1c(Cl)cc(Cl)cc1Cl)C(=O)n1ccnc1`, the outcome was inactive. On the same count and under the same terms, the value for `CCC(C)Nc1c([N+](=O)[O-])cc(C(C)(C)C)cc1[N+](=O)[O-]` (stereo not given) was “inactive”. Take `ClC1C(Cl)C(Cl)C(Cl)C(Cl)C1Cl` (stereo not given): the outcome was inactive.

Regarding `COC(=O)c1ccccc1S(=O)(=O)NC(=O)Nc1nc(C)nc(OC)n1`, the outcome was inactive.

`CC(C)OC(=O)Nc1cccc(Cl)c1`: the outcome was inactive. `C#CCN1C(=O)COc2cc(F)c(N3C(=O)C4=C(CCCC4)C3=O)cc21`: the outcome was inactive. Turning to `COc1nn(CSP(=S)(OC)OC)c(=O)s1`, the outcome was inactive. `O=C(O)CCCOc1ccc(Cl)cc1Cl`: the result was inactive. The same measure, in the same setting: with `COC(=O)c1ccccc1S(=O)(=O)NC(=O)N(C)c1nc(C)nc(OC)n1` the entry was “inactive”; with `CC1(c2ccc(Oc3ccccc3)cc2)OC(=O)N(Nc2ccccc2)C1=O` (stereo not given), “inactive”. For the molecule `CNC(=O)Oc1cccc(N=CN(C)C)c1`, the result was inactive. For the molecule `N#Cc1c(Cl)c(Cl)c(Cl)c(C#N)c1Cl`, the AC50 was 0.786 µM (active). Consider `O=C1c2ccccc2C(=O)N1SC(Cl)(Cl)Cl`, for which the outcome was inactive. Regarding `Oc1cc(Cl)ccc1Oc1ccc(Cl)cc1Cl`, the AC50 was 32.2 µM (active) [middle of 4 runs]. With `[2H]C1([2H])[n+]2ccccc2-c2cccc[n+]2C1([2H])[2H]`, the result was inactive.

Regarding `O=C(NC(=O)c1c(F)cccc1F)Nc1ccc(OC(F)(F)C(F)OC(F)(F)F)c(Cl)c1` (stereo not given), the outcome was inactive. `CCC(C)(NC(=O)c1cc(Cl)c(C)c(Cl)c1)C(=O)CCl` (stereo not given): the AC50 is 16.5 µM (active). In the case of `COC(=O)c1ccccc1CS(=O)(=O)NC(=O)Nc1nc(OC)cc(OC)n1`, the result was inactive. Take `CC1(C)C(C=C(Cl)Cl)C1C(=O)OC(C#N)c1ccc(F)c(Oc2ccccc2)c1` (stereo not given): the outcome was inactive. For `CCc1ccc(C(=O)NN(C(=O)c2cc(C)cc(C)c2)C(C)(C)C)cc1`, the result was inactive. Same read-out and setting: with `CCOC1Oc2ccc(OS(C)(=O)=O)cc2C1(C)C` (stereo not given) the entry was “inactive”. For the molecule `COc1cc(OC)nc(NC(=O)NS(=O)(=O)c2cc(NC=O)ccc2C(=O)N(C)C)n1`, the outcome was inactive. Same read-out and setting: the value for `O=C(O)COc1ccc(Cl)cc1Cl` was “inactive”. The same measure, in the same setting: with `CC(C)N(C(=O)COc1nnc(C(F)(F)F)s1)c1ccc(F)cc1` the entry was “inactive”; with `CCOCN(C(=O)CCl)c1c(C)cccc1CC`, “inactive”. As for `O=[N+]([O-])/N=C1\NCCN1Cc1ccc(Cl)nc1`, the outcome was inactive. Same read-out and setting: with `COP(=O)(OC)OC=C(Cl)Cl` the entry was “inactive”; with `CCOc1nc(NC)nc(NC(=O)NS(=O)(=O)c2ccccc2C(=O)OC)n1`, “inactive”; with `CNC(=O)Oc1ccccc1OC(C)C`, “inactive”. Same read-out and setting: the value for `N#CN` was “inactive”. The same measure, in the same setting: with `COP(=S)(OC)Oc1ccc(SC)c(C)c1` the entry was “inactive”; with `CNC(=O)CSP(=S)(OC)OC`, “inactive”. With `CCS(=O)(=O)c1cccnc1S(=O)(=O)NC(=O)Nc1nc(OC)cc(OC)n1`, the result was inactive. On the same count and under the same terms, the value for `CCN(CC)C(=O)SCc1ccc(Cl)cc1` was “inactive”.

The values above are taken from PubChem BioAssay (EPA / NIEHS).
